# Experimental data taken from PubChem BioAssay AID2235 (The Scripps Research Institute Molecular Screening Center, 2010).
# About 2,800 (0.88%) of roughly 320,000 compounds were called active.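 The calls were made as follows: active = inhibition above the mean inhibition of all tested compounds plus 3 SD, computed separately for each screening campaign (cut at about 15% in these data); inactive = the rest.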 The list comes from a sample in which actives are over-represented; it also holds similar structures and randomly drawn compounds.
# Target: Serine/threonine-protein phosphatase PP1-alpha catalytic subunit (Homo sapiens) (UniProt P62136)
# Experiment: PP1-alpha phosphatase inhibitors, primary screen, counter-screen for PP5 inhibitor project, biochemical, fluorescence, OMFP substrate, single point (AID 2235)
# Details: purified PP1alpha, at 6.7 µM, hits give high values
# Sequence of Serine/threonine-protein phosphatase PP1-alpha catalytic subunit (Homo sapiens) (P62136 whole entry, looked up): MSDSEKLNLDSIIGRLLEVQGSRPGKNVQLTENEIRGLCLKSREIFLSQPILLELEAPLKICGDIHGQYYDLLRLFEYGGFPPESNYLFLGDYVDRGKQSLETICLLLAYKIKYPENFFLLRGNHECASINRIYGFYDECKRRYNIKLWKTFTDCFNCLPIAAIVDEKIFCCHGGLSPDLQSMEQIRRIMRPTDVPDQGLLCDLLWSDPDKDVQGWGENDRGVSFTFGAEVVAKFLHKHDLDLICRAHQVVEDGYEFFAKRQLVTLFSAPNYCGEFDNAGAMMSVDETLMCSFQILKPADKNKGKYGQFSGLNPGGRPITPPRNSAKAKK
row,SMILES,inhibition
1,CSc1ccc(/C=N/NC(=O)c2cccc(Cl)c2)cc1,-0.88% (inactive)
2,O=C(NCc1ccccn1)c1ccc2nc(-c3ccco3)c(-c3ccco3)nc2c1,31.1% (active)
3,CCOc1ccc(NC(=O)CN(C)CC(=O)NC(C)c2ccccc2)cc1OCC (stereo not drawn),-1.29% (inactive)
4,O=C(CCCN1C(=O)/C(=C/c2cccs2)SC1=S)Nc1ccc(O)cc1,-0.73% (inactive)
5,COc1cc(N2C(=O)CSC2=S)cc(OC)c1OC,-0.27% (inactive)
6,CC(C)(C)NC(=O)Cn1c(SCC(=O)Nc2nccs2)nc2ccccc21,-0.87% (inactive)
7,CCc1ccc(N(CC)c2ncnc3nc[nH]c23)cc1,2.16% (inactive)
8,CC(C)c1ccc(/C=C/C(=O)NNC(=O)c2cccnc2)cc1,-4.56% (inactive)
9,Cn1c(=N)n(CC(O)c2ccccc2)c2ccccc21 (stereo not drawn),-1.18% (inactive)
10,C#CCOCCOCCOCCNc1nc(N2CCN(C(=O)C([C@@H](C)CC)n3cc(C(N)COC(=O)C(F)(F)F)nn3)CC2)nc(N2CCN(C(=O)[C@H](CCCCN)n3cc(C(N)CC(C)C)nn3)CC2)n1 (stereo partly drawn),8.45% (inactive)
11,COc1ccc(NCCc2ccccn2)cc1,1.13% (inactive)
12,CC(=O)Nc1cccc(C(=O)OCC(=O)Nc2nnc(-c3ccccc3)o2)c1,0.85% (inactive)
13,O=[N+]([O-])c1ccccc1/C=N/n1c(COc2ccccc2)n[nH]c1=S,19.8% (active)
14,CC(Oc1ccc2ccccc2c1)C(=O)NNC(=S)NC(=O)c1ccco1 (stereo not drawn),0.47% (inactive)
15,COc1cc(NC(=S)NNC(=O)CC(C)C)c(OC)cc1Cl,-3.43% (inactive)
16,CCCNC(=O)c1ccc(N2CCC3(CC2)CC(c2ccc(Cl)cc2)=NO3)c([N+](=O)[O-])c1,-4.68% (inactive)
17,C#CCOCCOCCOCCNc1nc(N2CCN(C(=O)Cn3cc(CCCCN)nn3)CC2)nc(N2CCN(C(=O)[C@H](CCCCN)n3cc(CCC(=O)O)nn3)CC2)n1,-0.58% (inactive)
18,Cc1ccc(-c2cc(C(=O)N/N=C/C=C/c3ccco3)c3ccccc3n2)cc1C,20% (active)
19,COc1ccc(CCNC(=O)COC(=O)c2ccc[nH]c2=O)cc1,-2.04% (inactive)
20,COc1ccc(NC(=O)C2C3CCC(O3)C2C(=O)O)cc1OC (stereo not drawn),71.5% (active)
21,O=C1NN(c2ccccc2)C(=O)/C1=C/c1ccc(-c2cccc(C(=O)O)c2)o1,5.88% (inactive)
22,Cc1ccc(CNC(=O)CCN2C(=O)[C@@H]3Cc4ccccc4CN3C2=O)cc1,3.38% (inactive)
23,CCc1ccc(NC(=O)CSc2nnc(-c3cnccn3)n2Cc2ccco2)cc1,2.61% (inactive)
24,Cc1ccc(N2NC(=O)/C(=C/C=C/c3ccco3)C2=O)cc1C,1.04% (inactive)

row,SMILES,inhibition
1,C=CCn1c(=S)[nH]c2scc(-c3ccco3)c2c1=O,18.8% (active)
2,Cc1ccc(NC(=O)CSc2nnc(-c3cnccn3)n2Cc2ccco2)cc1C,1.95% (inactive)
3,CC(=O)Oc1cc2c(C(=O)NCCN3CCOCC3)c(C)oc2c2ccccc12,-0.6% (inactive)
4,CCCCN(C)CCCNC(=O)c1cc(-c2cccs2)nc2ccccc12,1.01% (inactive)
5,COc1cc(NC(=O)CSc2nnc3ccc(-c4ccncc4)nn23)cc(OC)c1,-2.13% (inactive)
6,COC(C[C@@H](O)C[C@@H](O)[C@H](C)OCc1ccccc1)OC,0.46% (inactive)
7,Cc1ccc2cc(CCNC(=O)c3c(-c4ccccc4Cl)noc3C)c(=O)[nH]c2c1,57.5% (active)
8,COc1ccccc1C(=O)NC(=O)COC(=O)C1CC1,-1.39% (inactive)
9,O=C1C2N=NN(CC(=O)N3N=C(c4cccc5ccccc45)CC3c3ccccc3)C2C(=O)N1c1ccccc1 (stereo not drawn),30.5% (active)
10,NC1=NC(c2ccc([N+](=O)[O-])cc2)N(c2ccc(F)cc2)C(N)=N1 (stereo not drawn),1.43% (inactive)
11,O=C(CC1N=C2c3ccccc3N=C(SCc3ccccc3Cl)N2C1=O)NCc1ccco1 (stereo not drawn),1.15% (inactive)
12,CCOC(=O)c1c(S(=O)(=O)Nc2ccc(CN3CCC(C)CC3)cc2)c(C)n(C)c1C,2.36% (inactive)
13,Cc1ccc2c(c1)NCC(C(=O)NC1CCC(C)CC1)O2 (stereo not drawn),-3.3% (inactive)
14,COc1ccc(C(=O)c2c3ccc([N+](=O)[O-])cc3[n+]([O-])n2CCCN)cc1,5.14% (inactive)
15,Cc1nc(/N=C(\N)NC(=O)NC2CCCCC2)nc2ccccc12,18.6% (active)
16,Oc1ccccc1C1=NN(c2ccccc2)C(c2ccccc2)C1 (stereo not drawn),0.4% (inactive)
17,COc1cc(/C=C/C(=O)OCC(=O)NC(=O)NCc2ccccc2)ccc1OCC#N,-4.2% (inactive)
18,O=C(O)C(c1ccccc1)N1C(=O)/C(=C\c2ccc(-c3cccc(Cl)c3)o2)SC1=S (stereo not drawn),18.4% (active)
19,O=C(NC(=S)NC1CCS(=O)(=O)C1)c1cccc([N+](=O)[O-])c1 (stereo not drawn),-0.09% (inactive)
20,CCN(CC(=O)NCc1cccs1)C(=O)c1ccc(OC)c(S(=O)(=O)N2CCOCC2)c1,-5.16% (inactive)
21,COc1ccc(NS(=O)(=O)c2cc(NC(=O)C3CCCCC3)ccc2N2CCOCC2)cc1,0.37% (inactive)
22,N#Cc1ccc(Oc2cc(C(F)(F)F)nc(-c3ccccn3)n2)cc1,-1.29% (inactive)
23,COC(=O)Cc1cc(=O)n(-c2nc3ccccc3s2)[nH]1,19.6% (active)
24,O=C(Nc1nnc(-c2ccccc2)o1)c1cc(-c2cccs2)nc2ccccc12,34.7% (active)

row,SMILES,inhibition
1,CCOC(=O)c1c(Cc2ccc(Cl)cc2)c[nH]c1C,0.15% (inactive)
2,CC(C(=O)Nc1ccc(S(=O)(=O)N2CCCC2)cc1)N(C)Cc1ccc(F)cc1 (stereo not drawn),-3.95% (inactive)
3,Fc1ccc(/C=N/n2c(COc3ccccc3)n[nH]c2=S)cc1,1.88% (inactive)
4,CN1C(=O)/C(=C/c2ccco2)SC1=Nc1cccc(C(=O)O)c1,-2.67% (inactive)
5,CCCN(CC(=O)Nc1ccc(OC)c(OC)c1)CC(=O)Nc1ccc(F)c(F)c1F,-0.52% (inactive)
6,Cn1c(=N)n(CC(O)c2cccs2)c2ccccc21 (stereo not drawn),2.31% (inactive)
7,CC(C)(C)OC(=O)N1CCC(NC(=O)c2[nH]cnc2C(=O)N[C@@H](Cc2ccccc2)C(=O)OCc2ccccc2)CC1,5.67% (inactive)
8,O=S(=O)(c1cccc(-c2cn3ccccc3n2)c1)N1CCCC1,-0.43% (inactive)
9,O=C(NC(Cc1c[nH]c2ccccc12)C(=O)O)/C(=C/c1ccco1)NC(=O)c1ccccc1 (stereo not drawn),-3.53% (inactive)
10,COc1cnc(-c2ccccn2)nc1Oc1ccc(C(C)(C)C)cc1,57.9% (active)
11,COc1ccc(C(C(=O)NC2CCCCC2)N(C(=O)Cc2c[nH]c3ccccc23)c2ccccc2)cc1OC (stereo not drawn),2.63% (inactive)
12,Cc1ccc2nc(SCC(=O)Nc3cccc4ccccc34)nc(=O)n2c1,-4.71% (inactive)
13,COc1ccc(NC(=O)CN(C)C(=O)c2cc(C3CC3)nn2-c2ccccc2)cc1,-0.28% (inactive)
14,COCCCNC(=O)C1CC(=O)N(c2ccc(C)cc2)C1 (stereo not drawn),73.3% (active)
15,COc1ccc(OC(C)C(=O)Nc2cccnc2)cc1 (stereo not drawn),3% (inactive)
16,COc1ccc(C2=NS(=O)(=O)N(C)C(C(=O)NC(C)c3ccccc3)=C2)cc1 (stereo not drawn),-1.27% (inactive)
17,FC(F)(F)c1nc(-c2ccccc2)ncc1-c1nnnn1-c1ccccc1,0.75% (inactive)
18,CCc1ccc(-c2nn(-c3ccccc3C)cc2C(=O)N2CCN(C3CCS(=O)(=O)C3)CC2)cc1 (stereo not drawn),-1.65% (inactive)
19,Cc1ccc(OCCC(=O)OCC(=O)N2c3ccccc3NC(=O)C2(C)C)cc1,0.61% (inactive)
20,CC(=O)Nc1ccc(S(=O)(=O)NC(C)C(=O)OCC(=O)NC2CCCC2)cc1 (stereo not drawn),-2.23% (inactive)
21,Cc1cc(Nc2cccc(F)c2)n2ncnc2n1,-2.78% (inactive)
22,Cc1ccc(-c2noc(CSc3nnnn3-c3ccccc3)n2)cc1,0.28% (inactive)
23,CC(=O)Nc1ccc(NC(=O)CSc2nnc(COc3ccccc3C)n2CC2CCCO2)cc1 (stereo not drawn),16.9% (active)
24,O=C(c1ccc(Cl)c(S(=O)(=O)N2CCCCCC2)c1)N1CCN(c2ccc(O)cc2)CC1,5.02% (inactive)

row,SMILES,inhibition
1,OCCC1CN(Cc2ccc(Oc3ncccn3)cc2)CCN1CCc1ccccc1 (stereo not drawn),-2.28% (inactive)
2,Cc1ccc(S(=O)(=O)N2[C@@H](c3cccc(Cl)c3)C(C(=O)O)=CC[C@H]2c2ccc(Cl)c(Cl)c2)cc1,21.6% (active)
3,COc1ccc(C2=NN(C(=O)CSc3nnnn3C)C(c3ccco3)C2)cc1 (stereo not drawn),-2.47% (inactive)
4,Cn1cnc(C(F)(F)F)c1-c1ccc([N+](=O)[O-])cc1,-0.23% (inactive)
5,NC(=O)c1ccsc1NC(=O)COC(=O)Cc1n[nH]c(=O)c2ccccc12,-0.46% (inactive)
6,Cc1ncc(CO)c(/C=N/NC(=O)c2cccc(S(=O)(=O)N3CCCC3)c2)c1O,2.87% (inactive)
7,O=C1C(=O)N(CC2COc3ccccc3O2)c2ccccc21 (stereo not drawn),18.4% (active)
8,O=C(COC(=O)Cc1ccccc1F)NNC(=O)c1ccc(Cl)cc1,-4.59% (inactive)
9,O=C(Nc1ccc(C(=O)O)cc1)/C(=C/c1ccc([N+](=O)[O-])cc1)NC(=O)c1ccccc1,-0.04% (inactive)
10,Cc1ccc(-n2c(SCC(=O)N/N=C/C=C/c3ccccc3[N+](=O)[O-])nc3ccccc3c2=O)cc1,16.8% (active)
11,O=C1OC(c2ccc(Cl)cc2)=N/C1=C\c1cccnc1,-0.8% (inactive)
12,COc1ccc(S(=O)(=O)N2CCOC2CNC(=O)C(=O)NCc2ccncc2)cc1OC (stereo not drawn),-2.33% (inactive)
13,CCCCN(CC)C(=O)c1ccccc1Oc1ccccc1,-1.38% (inactive)
14,COc1ccc(C(=O)NC2(C(F)(F)F)NC(=O)N(CCCc3ccccc3)C2=O)c(OC)c1OC (stereo not drawn),1.31% (inactive)
15,CC(=O)c1ccc(N2CCN(S(=O)(=O)c3c(C)[nH]c(=O)[nH]c3=O)CC2)cc1,-4.3% (inactive)
16,NC(=O)c1ccsc1NC(=O)c1ccco1,1.47% (inactive)
17,CSc1ccc(/C=N\NC(=O)COc2ccc(Cl)cc2Br)cc1,45.6% (active)
18,CN1CCN(c2ccc(CNS(=O)(=O)c3cccc(F)c3)cc2)CC1,-3.01% (inactive)
19,COc1ccc(C)cc1Nc1n[n+](-c2ccccc2)c(-c2cccc(Cl)c2Cl)s1,15.2% (active)
20,CCOC(=O)N1CCN(C(=O)c2ccc3c(=O)n(CCc4ccc(OC)c(OC)c4)c(=O)[nH]c3c2)CC1,4.83% (inactive)
21,COc1ccc(CCN2C(=O)c3[nH]nc(-c4ccccc4O)c3C2c2ccc(C)cc2)cc1OC (stereo not drawn),6.53% (inactive)
